# Screen size: about 360,000 compounds; about 11,000 (3.1%) were called active. Cut-off read from the data, not from the text of the source: active = activity change below about -30%; inactive = the rest. The sample as a whole holds a higher share of actives than the screen did.
# Target: D(1A) dopamine receptor (Homo sapiens) (UniProt P21728)
# Assay: Antagonist of Human D 1 Dopamine Receptor: qHTS
# Settings: HEK293 TREx D1 cells, calcium flux, dopamine EC80; at 10 µM; stronger effect = lower value
# Summary of the method: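 Calcium flux readout: force-coupled, inducible Hek293 Trex D1 line, cells induced overnight at 30 C with tetracycline, dye-loaded 30–90 min at RT. Antagonism scored against EC80 dopamine challenge given 180 s after compound.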
# % is set by controls: 0 for no effect and ±100 for the full control effect.
# D(1A) dopamine receptor (Homo sapiens), sequence (P21728 whole entry, looked up): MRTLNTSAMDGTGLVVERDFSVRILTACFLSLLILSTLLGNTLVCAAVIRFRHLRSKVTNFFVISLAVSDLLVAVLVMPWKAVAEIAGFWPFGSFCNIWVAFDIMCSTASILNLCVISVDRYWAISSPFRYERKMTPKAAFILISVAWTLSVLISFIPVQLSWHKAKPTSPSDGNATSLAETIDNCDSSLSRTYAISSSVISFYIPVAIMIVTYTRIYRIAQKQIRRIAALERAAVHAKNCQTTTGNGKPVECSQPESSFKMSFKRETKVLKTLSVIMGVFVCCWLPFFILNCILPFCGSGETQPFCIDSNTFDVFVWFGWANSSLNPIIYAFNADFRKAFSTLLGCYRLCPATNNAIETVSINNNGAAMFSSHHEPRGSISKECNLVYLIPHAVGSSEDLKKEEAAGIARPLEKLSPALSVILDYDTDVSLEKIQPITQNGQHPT
row,SMILES,"activity change, negative = inhibition"
1,COc1ccc(Cl)cc1NC(=O)CCC(=O)c1ccc(C)cc1,0.782% (inactive)
2,COc1cccc(-c2nnc(SCC(=O)N3CCC(C)CC3)o2)c1,2.47% (inactive)
3,CCOC(=O)C1CCCN(C(=O)c2ccc(C)c(S(=O)(=O)N3CCCCC3)c2)C1 (stereo not given),-1.15% (inactive)
4,CCC(=O)N1CCc2cc(S(=O)(=O)NC(Cc3ccccc3)C(=O)NCc3ccc(C)cc3)ccc21 (stereo not given),20.6% (inactive)
5,COc1cc(NC(=O)c2cc([N+](=O)[O-])ccc2Br)ccc1NC(=O)c1ccco1,-45.2% (active)
6,O=C(CSc1nc2ccccc2nc1Cc1ccccc1)N1CCCCC1,-12.3% (inactive)
7,Cc1ccc(NC(=O)CSc2nc3ccccc3c3nc(CCn4cncc4C)nn23)cc1F,-2.83% (inactive)
8,COc1ccc(OC)c(-n2nnc3c(sc4nc(C)c(Br)c(C)c43)c2=O)c1,-6.84% (inactive)
9,Cc1nn(C)c(C)c1NS(=O)(=O)c1ccc(OC(F)(F)F)cc1,-90.7% (active)
10,CCOC(=O)c1[nH]c2ccc(OC)cc2c1NC(=O)N1CCOCC1,-7.34% (inactive)
11,Cc1ccc(Cl)cc1NC(=O)/C(C#N)=C\c1cn(Cc2ccc(F)cc2)c2ccccc12,-3.88% (inactive)
12,Cc1ccccc1C(=O)Nc1nnc(S(=O)(=O)N(C)c2ccc(Cl)cc2)s1,-3.48% (inactive)
13,Cc1cn(C)c(CC(=O)NCc2ccccc2)c1C(=O)O,0.691% (inactive)
14,CC(NC(=S)Nc1ccccc1)C1COc2ccccc2O1 (stereo not given),-14.2% (inactive)
15,COc1ccc(CNC(=O)COC(=O)c2ccc(C)c(S(=O)(=O)N3CCOCC3)c2)cc1OC,13.1% (inactive)
16,O=C(O)C1C2C=CC(C2)C1C(=O)N1CCN(CCO)CC1 (stereo not given),-46.7% (active)
17,COc1ccc(OCC(O)CN(C)C(=O)C(C)Oc2ccccc2)cc1 (stereo not given),-13.9% (inactive)
18,O=C(O)CS/C(=C\c1ccc(F)cc1)c1nc2ccccc2s1,-33.3% (active)
19,Cc1cc(OCCN2CCCC2)ccc1C(C)C,-30% (active)
20,c1cnn(-c2cc(N3CCOCC3)ncn2)c1,3.42% (inactive)
21,CC(C)c1ccc(C2C(C(=O)c3ccco3)=C(O)C(=O)N2CC2CCCO2)cc1 (stereo not given),-6.37% (inactive)
22,COCC(C)NS(=O)(=O)c1ccc(N2CCCCS2(=O)=O)cc1 (stereo not given),-32.2% (active)
23,CCCCNC(=O)c1onc(CSc2cccc(OC)c2)c1C(=O)O,-73.2% (active)

row,SMILES,"activity change, negative = inhibition"
1,Cc1nnc(SCc2cc(=O)c3cc(F)ccc3[nH]2)n1C,-67.4% (active)
2,Cc1cccc(NC(=O)c2ccc(F)c(S(=O)(=O)N(C)C3CCCCC3)c2)c1,4.16% (inactive)
3,O=C(CN1CCCCC1)Nc1ccccc1C(=O)NC1CC1,6.93% (inactive)
4,Cc1ccc(C)c(Cn2c(=O)n(CCC(=O)NCc3ccc4c(c3)OCO4)c(=O)c3sccc32)c1,-5.56% (inactive)
5,CCN(C(=O)CN1C(=O)/C(=C/c2ccc(F)cc2)SC1=S)C1CCS(=O)(=O)C1 (stereo not given),6.56% (inactive)
6,CCCCC(=O)NNC(=S)NC(=O)C(c1ccccc1)c1ccccc1,-50.5% (active)
7,Cc1ccc(C)c(S(=O)(=O)N2CC(=O)Nc3ccccc32)c1,-34.4% (active)
8,CCOC(=O)c1c(C)[nH]c(CCC(=O)NCCCN2CCN(c3cc(C)ccc3C)CC2)c1C,-11.7% (inactive)
9,CCOc1ccc(C2C(C(=O)Nc3ccc(Cl)cc3)=C(C)Nc3nc(C(F)(F)F)nn32)cc1 (stereo not given),10.7% (inactive)
10,O=C(c1ccc(F)cc1)n1cc(C(=S)N2CCOCC2)c2ccccc21,-30.2% (active)
11,O=C(c1ccccc1F)N1CCC(c2nc3c(nnn3Cc3cccc(F)c3)c(=O)[nH]2)CC1,0.447% (inactive)
12,CCc1cccc(NC(=O)c2cnc(N3CCOCC3)c3ccccc23)c1,-4.31% (inactive)
13,COc1ccc(OC)c(NC(=O)CSc2nc3ccccc3nc2N2CCCCC2)c1,-1.47% (inactive)
14,COCCCn1c(Cc2csc(Nc3cccc(Cl)c3)n2)nnc1SCC(=O)OC1CCCCC1,12.9% (inactive)
15,O=C(/C=C/c1cn(CC(O)CN2CCc3ccccc32)c2ccccc12)c1ccc(Br)cc1 (stereo not given),-3.99% (inactive)
16,CCOC(=O)c1c(NC(=O)c2ccc(S(=O)(=O)N(C)CC3CCCO3)cc2)sc2c1CC(C)(C)NC2(C)C (stereo not given),-2.75% (inactive)
17,COc1ccc(CNC(=O)c2ccc3c(c2)nc2n3CCOC2)c(OC)c1,1.06% (inactive)
18,CCOc1ccccc1NC(=O)CSc1ncc(S(=O)(=O)c2ccc(C(C)(C)C)cc2)c(=O)[nH]1,10.4% (inactive)
19,O=C(NCCNc1ccccc1[N+](=O)[O-])c1ccccc1F,18.2% (inactive)
20,CCc1cc2c(-c3ccccc3)cc(=O)oc2c2c1OCN(Cc1ccc(C)cc1)C2,-3.71% (inactive)
21,CCOC(=O)c1cc2c(=O)n3ccccc3nc2n(CC2CCCO2)c1=NC(=O)c1ccccc1Br (stereo not given),4.67% (inactive)
22,Cc1ccc(Nc2c3c(nc4ccccc24)CCC3)cc1,-39.1% (active)
23,COc1ccc(OC)c(CNC(=O)CN2C(=O)CCn3nc(-c4cn(C)c5ccccc45)cc32)c1,9.51% (inactive)

row,SMILES,"activity change, negative = inhibition"
1,Cc1ccc(C(=O)Nc2cc3c(cc2N2CCCC2)n(C)c(=O)c(=O)n3C)cc1,16% (inactive)
2,CCC(C(=O)Nc1cccc(-c2nc3cccnc3s2)c1C)c1ccccc1 (stereo not given),-4.82% (inactive)
3,CC1CCN(S(=O)(=O)c2ccc3c(ccn3CCC(=O)NCc3ccc(N(C)C)cc3)c2)CC1,-72.7% (active)
4,C=C(Cl)COC(=O)C1C2C=CC(C2)C1C(=O)O (stereo not given),6.01% (inactive)
5,N#Cc1nc(Nc2cc(F)cc(Cl)c2)nc(NC2CCCC2)n1,-27% (inactive)
6,CCn1c(C)c(C)c2cc(C(=O)NCCc3cc(OC)ccc3OC)ccc21,13.1% (inactive)
7,COc1ccc(-n2c(SCC(=O)NCc3cccs3)nnc2-c2ccoc2C)cc1,-0.757% (inactive)
8,COc1cccc(NC(=S)C(C#N)=C2N(C)c3ccccc3N2C)c1,0.557% (inactive)
9,Cc1ccc(S(=O)(=O)N(Cc2nc(-c3ccc(Cl)cc3)no2)C2CCCCC2)cc1,-2.35% (inactive)
10,COc1ccc(N2C(=O)CSC23C(=O)N(Cc2cccc(F)c2)c2ccccc23)cc1Cl (stereo not given),-0.577% (inactive)
11,O=C(COc1ccc(Cl)cc1)Nc1ccccc1OCc1cc(=O)n2ccccc2n1,0.395% (inactive)
12,CC1CCN(C(=O)c2cccc(S(=O)(=O)N3CCCc4ccccc43)c2)CC1,-43.6% (active)
13,CCOC(=O)c1c(N)n(-c2cccc(C)c2C)c2nc3ccccc3nc12,-1.89% (inactive)
14,Cc1ccc(C)c(N2CCN(C(=O)CN3C(=O)COc4ccc(S(=O)(=O)N5CCCCCC5)cc43)CC2)c1,-0.74% (inactive)
15,O=S(=O)(NC1CC1)c1ccc2c3c(cccc13)CC2,-23.6% (inactive)
16,COc1ccc(OCCCn2c(C3CC(=O)N(c4ccc(F)cc4)C3)nc3ccccc32)cc1 (stereo not given),-46.1% (active)
17,Cc1cccc(-n2ncc(C(=O)N3CCc4ccccc4C3)c2C2CCN(C(=O)OC(C)(C)C)CC2)c1,7.17% (inactive)
18,CC(=O)N1c2ccccc2CC1C(=O)N1CCN(c2ccc(F)cc2)CC1 (stereo not given),9.38% (inactive)
19,CCOC(=O)c1cnc2c(C)cc(C)cc2c1Nc1ccc(N2CCOCC2)cc1,15.4% (inactive)
20,CCCCOc1ccc(CN2C(=O)C(=O)c3cc(Br)cc(C)c32)cc1OC,-30.4% (active)
21,COc1ccccc1NC(=O)Cn1cnc2ccc(S(=O)(=O)N3CCC(C)CC3)cc2c1=O,0.0222% (inactive)
22,O=C(COc1ccccc1F)NNC(=O)c1ccc(N2CCCCC2)c([N+](=O)[O-])c1,-3.15% (inactive)
23,O=C(Cn1ncc2c3ccccc3n(Cc3ccccc3)c2c1=O)NC1CCCCCC1,-8.69% (inactive)

row,SMILES,"activity change, negative = inhibition"
1,CCN(CC)S(=O)(=O)c1ccc(NC(=O)c2cnc(C)cn2)cc1,5.26% (inactive)
2,CCOc1ccccc1C(=O)Nc1ccc2c(c1)N(C)C(=O)c1ccccc1S2,-16.7% (inactive)
3,CN1CCN(c2oc(-c3ccc(COc4ccc(Cl)cc4)o3)nc2C#N)CC1,-30.2% (active)
4,CCc1ccc(CNC(=O)c2ccc(CS(=O)c3ccc(Br)cc3)o2)cc1 (stereo not given),6.94% (inactive)
5,Cc1nc2ccc(C(=O)N(C)CC3CCCN(CCc4ccc(Cl)cc4)C3)cc2[nH]1 (stereo not given),-13.3% (inactive)
6,COc1ccc(Cc2nc3ccc(C(=O)NCc4ccccc4Cl)cc3o2)cc1,-19.1% (inactive)
7,COc1ccc(C2Sc3ccccc3NC3=C2C(=O)c2ccccc23)c(OC)c1OC (stereo not given),-5.17% (inactive)
8,COc1ccc(NC(=O)CCC(=O)Nc2cc(OC)c(NC(=O)c3ccco3)cc2OC)c(OC)c1,-3.66% (inactive)
9,O=C(COc1ccccc1)NCc1ccc2c(c1)CCN2C(=O)c1ccc(F)cc1,-7.02% (inactive)
10,Cc1cc(C)cc(NC(=O)CCS(=O)(=O)c2cc3c4c(c2)CCN4C(=O)CC3)c1,20.6% (inactive)
11,CC1CCC(NC(=O)CNC(=O)c2ccc3ccccc3c2)CC1 (stereo not given),-16.3% (inactive)
12,COc1ccc([C@H]2CC(=O)C=C(/C=C/c3ccccc3)C2)cc1,3.37% (inactive)
13,CC(C)(C)c1ccc(C(CC(=O)O)NS(=O)(=O)Cc2ccccc2)cc1 (stereo not given),-2.49% (inactive)
14,CCOc1ccccc1NC(=O)CN1CCCN(Cc2cccc(Cl)c2)S1(=O)=O,2.3% (inactive)
15,CC(C)c1ccc(NC(=O)C2CCN(c3nc(-c4ccc(C(C)C)cc4)no3)CC2)cc1,-20.6% (inactive)
16,O=C(CSCc1cnn(-c2ccccc2)c1-n1cccc1)NCc1ccc(Cl)cc1,5.55% (inactive)
17,Cc1c(C(=O)N2CCOCC2)[nH]c2ccc(OCc3ccccc3)cc12,-45.7% (active)
18,Cc1ccc(Cl)cc1NC(=O)CSc1nc2ccccc2nc1Cc1ccccc1,3.51% (inactive)
19,CCCN(CCC)CCNC(=O)c1ccc2c(c1)NC(=O)C(CS(=O)(=O)Cc1cccc(Br)c1)N2 (stereo not given),-3.96% (inactive)
20,Cc1ccc(OCCSc2nc(-c3cccs3)nc3cc(=O)[nH]n23)cc1Cl,-20.2% (inactive)
21,COc1ccc2cc1Oc1ccc(cc1)C[C@H]1c3cc(c(OC)cc3CCN1C)Oc1c(O)c(OC)cc3c1[C@H](C2)N(C)CC3,-27.6% (inactive)
